Assay outcomes from PubChem BioAssay.
This is a sample that favours compounds with a hit; in the whole collection about 1.4% have one here.
MenB inh – Mtb MenB enzyme inhibition | P9WNP5 | AID 540299 | hit rate 0.43% among 100,000 | inhibition, % (test concentration not listed) | MenB enzyme assay, absorbance read-out; in the data active means inhibition above about 21%, passing the limit was not always enough
Polio RdRp inh – inhibitors of poliovirus RNA polymerase binding and polymerization; hit rate 0.66% among 150,000; poliovirus polymerase elongation, fluorescence polarization; hits give low values; P03300; % elongation, % (compound at 16.7 µg/mL); AID 588519; in the data active means % elongation below about 90%
Mtb MbtI inh – inhibitors of Mycobacterium tuberculosis siderophore enzyme MbtI; P9WFX0; purified MbtI enzyme, fluorescence intensity read-out; inhibition, % (test concentration not listed); hit rate 0.89% among 100,000; in the data active means inhibition mostly above about 56%, no sharp cut-off; inactive means mostly below about 77%
Target sequence (P9WFX0 whole entry, looked up): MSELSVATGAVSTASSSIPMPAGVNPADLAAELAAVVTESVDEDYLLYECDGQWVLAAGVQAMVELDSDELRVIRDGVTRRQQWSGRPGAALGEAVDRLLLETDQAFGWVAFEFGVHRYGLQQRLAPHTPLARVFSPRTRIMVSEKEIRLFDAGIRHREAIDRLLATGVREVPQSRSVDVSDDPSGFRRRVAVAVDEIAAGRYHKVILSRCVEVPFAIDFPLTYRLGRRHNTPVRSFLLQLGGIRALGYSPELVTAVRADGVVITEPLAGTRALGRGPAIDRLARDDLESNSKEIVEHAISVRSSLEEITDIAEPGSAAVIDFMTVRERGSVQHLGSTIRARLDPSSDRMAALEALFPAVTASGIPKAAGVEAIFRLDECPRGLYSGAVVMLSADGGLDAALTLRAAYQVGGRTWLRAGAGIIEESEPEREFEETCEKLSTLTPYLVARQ
Active calls of the source: *; i = inactive; . = not tested or not shown; ! = not active in a repeat.

SMILES	MenB inh	Polio RdRp inh	Mtb MbtI inh
CC(C)(C)C(=O)COC(=O)Cc1ccc(-c2ccccc2)cc1	.	103.0	-8.2
CCOC(=O)c1c(NC(=O)C(C)(C)C)sc2c1CCCC2	.	103.0	-31.8
CCN1CCCC1CNC(=O)Nc1cn(CC(C)C)c(=O)c2ccccc12 (stereo not drawn)	-9.8	100.0	-27.9
COc1ccccc1CNC(=O)c1cnc(SC)nc1C	.	115.0	.
CCOC(=O)c1cc2c(ccn2-c2ccc(F)cc2)n1CC(=O)c1ccc2c(c1)OCCO2	-52.5	102.0	-7.7
NC(=O)c1ccc(NC(=O)CSC(=O)c2ccccc2)cc1	.	102.0	70.2*
CN(C)C(CNS(=O)(=O)c1ccc(O)c(C(=O)O)c1)c1ccccc1 (stereo not drawn)	-8.4	101.0	31.0
COC(=O)C1C(=O)NC(S)=C(C#N)C1c1ccccc1Cl (stereo not drawn)	-12.5	106.0	86.8*
O=C1c2ccccc2C(=O)C2(O)OCCOC12O (stereo not drawn)	-4.4	90.0*	115.2
Cc1cccc(NC(C)C(=O)N/N=C/c2ccc(O)cc2)c1 (stereo not drawn)	6.2	100.0	9.2
NC(=O)c1ccsc1NC(=O)c1csc2c1CCCC2	-16.4	101.0	88.9
COC(=O)C1(O)CC(C)N(C)CC1C (stereo not drawn)	.	.	-8.7
O=C(CC1Sc2ccccc2NC1=O)Nc1ccc(F)cc1 (stereo not drawn)	-32.4	101.0	-10.9
S=C(NCCCn1ccnc1)Nc1ccccc1	-8.1	23.0*	4.9
CCOC(=O)c1[nH]c(=O)[nH]c1CSc1ccccn1	-6.0	100.0	90.8*
CSc1cc(-c2ccccc2)[o+]c(-c2ccccc2)c1	.	.	4.5
CCN(CC)S(=O)(=O)c1cccc(C2=N/C(=C\c3c(C)nn(-c4ccccc4)c3N3CCCC3)C(=O)O2)c1	-10.5	166.0	-2.1
c1ccc2c(c1)OCCCO2	-14.6	108.0	-26.7
O=C(Cn1cnc2c(oc3ccccc32)c1=O)Oc1ccccc1Cl	-18.8	60.0*	11.7
Cc1cc(Cl)ccc1OCC(=O)Nc1sc2c(c1C#N)CCC2	-0.9	80.0*	.
O=C(c1cnccn1)N(Cc1ccc(Cl)cc1)Cc1cc2cc3c(cc2[nH]c1=O)OCCO3	25.0*	99.0	-3.7
Cc1ccc(S(=O)(=O)N(C)c2ccc(OCC(=O)N(C)Cc3ccc(C)o3)cc2)cc1	-5.0	102.0	13.1
CCc1cc(=O)oc2cc(O)ccc12	.	103.0	76.5
COc1ccc(N2C(=O)CSCC2=O)cc1OC	-6.3	94.0	-4.0
CCN1CCc2c(sc(=NC(=O)c3ccc(F)cc3)n2C(=O)c2ccc(F)cc2)C1	-13.1	65.0*	93.0
SMILES	MenB inh	Polio RdRp inh	Mtb MbtI inh
CCn1c(COC(=O)Cc2n[nH]c(=O)c3ccccc23)nc2cc(S(=O)(=O)N(C)C)ccc21	8.0	101.0	11.9
Cc1ccc(C(=O)c2ccc(C)c(C)c2)cc1C	-21.3	102.0	2.9
NNC(=S)NCc1ccc(F)cc1	1.6	103.0	-5.0
CN(C)c1ccc(NC(=S)N=P(c2ccncc2)(N(C)C)N(C)C)cc1	-31.8	101.0	80.8*
CCCOc1ccc(S(=O)(=O)n2cc(Br)c(=O)[nH]c2=O)cc1	.	.	81.7*
CC(=O)NCCC(=O)N1CCCSC1=Nc1c(C)cccc1C	-2.6	88.0*	-4.2
NCCSc1n[nH]c(=O)[nH]c1=O	-16.5	100.0	7.5
Cc1nn(C)c2c1S(=O)(=O)N=C(SCc1c(F)cccc1Cl)S2	-6.9	88.0*	84.0*
CC1CN(C(=O)C(C)N(C)Cc2nc3ccccc3c(=O)[nH]2)CC(C)O1 (stereo not drawn)	2.5	102.0	7.9
COCCn1c(C)cc(O)c(C(c2ccccc2)N2CCN(c3ccc(F)cc3)CC2)c1=O (stereo not drawn)	.	101.0	.
O=C(Nc1ccc2c(c1)OCCO2)Oc1ccccc1	-7.0	102.0	-10.8
N#Cc1sc(=S)n(-c2ccccc2)c1N	.	.	16.1
CCS(=O)(=O)c1ccc2oc(SCC(=O)NCc3ccccc3)nc2c1	-16.7	104.0	-5.2
COc1ccc(CCC(O)C2(O)CCCCC2)cc1 (stereo not drawn)	-18.5	101.0	.
CCOc1cccc(/C=N\NC(=O)c2ccco2)c1O	-68.0	103.0	-4.0
COC(=O)C1CCN(C(c2ccc(F)cc2)c2ccc(F)cc2)CC1	20.5*	100.0	0.9
CCCOc1ccc(-c2nc(SCC(N)=O)[nH]c(=O)c2C#N)cc1OC	-15.2	100.0	-12.4
Cc1c2cnn(-c3ccccc3)c(=O)c2c(C)n1CCCC(=O)Nc1ccc(F)cc1F	.	103.0	.
CCCCNC(=O)CCC(=O)NNc1nc2ccccc2c2nc(-c3ccccc3)nn12	.	106.0	.
Cc1ccc(-c2n[nH]c(=S)[nH]c2=O)cc1	-25.9	107.0	29.8
Cc1ccc(N2CCN(C(=O)Nc3cn(CC(C)C)c(=O)c4ccccc34)CC2)c(C)c1	.	68.0*	.
Cc1cc(C)cc(OCc2cc(=O)n3c4c(sc3n2)CCCC4)c1	.	78.0*	.
CC(C)(C)c1ccc(-c2nnc(-c3ccc(N4CCOCC4)cc3)o2)cc1	34.7*	101.0	i
COC(=O)c1cc2nc(-c3ccc(F)cc3)cc(C(F)(F)F)n2n1	-14.6	87.0*	.
C=CCN(CC)C(=O)C1C(=O)CC(C)(C)CC1=O	3.6	103.0	-3.3
SMILES	MenB inh	Polio RdRp inh	Mtb MbtI inh
NC(=O)COC(=O)c1cn(-c2ccccc2)nc1-c1ccccc1	-20.3	104.0	-4.0
COC(=O)/C(C(C)=N)=C(\O)CSc1nnnn1-c1ccc(Cl)cc1	-15.0	106.0	-2.0
CCN(Cc1nc2cc(Cl)ccc2c(=O)[nH]1)C(=O)c1cccc(NC(C)=O)c1	-1.7	101.0	7.7
CCSC1=N/C(=C\c2ccc(-c3cccc(Cl)c3)o2)C(=O)S1	-41.5	109.0	-5.8
COc1cccc(CNc2cccc3cccnc23)c1O	-56.1	104.0	-2.9
Cc1cc(C)c(C(=O)O)c(Cl)n1	-25.6	80.0*	0.3
O=C(CSc1ccccc1)N1c2ccccc2Sc2ccccc21	-13.9	83.0*	-5.5
COc1cccc(C2=C(C(C)=O)Sc3nncn3N2C(C)=O)c1	.	87.0*	.
O=C(c1ccccc1)N(Cc1ccco1)CC(O)Cn1c2ccccc2c2ccccc21 (stereo not drawn)	-33.9	106.0	18.4
CCc1ccccc1Nc1nc(-c2c(C)nc3sccn23)cs1	-5.5	101.0	49.2
CCOC(=O)C1CCN(C(=S)c2ccccc2)CC1	-9.3	103.0	59.0*
S=c1[nH]c2ccccc2n1CCOc1ccccc1	-71.9	99.0	95.4*
CN(C)S(=O)(=O)c1ccc(C(=O)Oc2cc(Cl)c[nH]c2=O)cc1	-19.5	92.0	-8.8
N#C/C(=C/c1ccco1)c1ccc2ccccc2c1	-87.7	104.0	-8.9
COc1ccccc1CNC(=O)c1ccccc1SC	-33.8	103.0	59.5*
Cc1ccc(C(c2c(O)[nH]c(=S)[nH]c2=O)N2CCCCC2)cc1 (stereo not drawn)	-74.2	100.0	41.0
COc1ccc(C2C(C#N)=C(N)Oc3c2ccc2cccnc32)cc1 (stereo not drawn)	33.1*	102.0	11.2
O=C(CC(SC1CCCCC1)C(=O)O)c1ccc(Br)cc1 (stereo not drawn)	-12.7	102.0	.
CC(C)(Oc1ccc(Cl)cc1)C(=O)Oc1ccc(-c2nnco2)cc1	-22.0	.	-19.8
CCN(CC)P1(=S)c2c(C)nn(CCC#N)c2N=C(c2ccc(F)cc2)N1C (stereo not drawn)	6.2	102.0	4.5
CCN1CCN(CCCNC(=O)c2cc3c(=O)n(C)c4ccccc4c3s2)CC1	.	74.0*	.
CC1=NOC(=O)/C1=C\c1ccc(O)c(O)c1	-66.5	103.0	44.3
O=c1[nH]nc(SCc2ccccc2)c(=O)[nH]1	.	.	0.8
COc1cccc(Oc2ccc(C(F)(F)F)cc2Nc2nc3ccccc3o2)c1	-109.1	81.0*	-35.5
CNC(=O)CSc1nc2ccccc2n1-c1ccccc1	-3.8	96.0	-7.8
